dFosB activator: enhances mouse delta FosB homodimer DNA binding; purified delta FosB, TAMRA-CDK5 oligo fluorescence polarization; percent of positive-control signal above neutral wells; activation, % at 25 µM; 0.99% of 340,000 active;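 active means mean activation above about 17%, with every replicate also reaching it, limit read from the data, passing the limit was not always enough; inconclusive means only one of the two conditions met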
Target sequence (P13346 whole entry, looked up): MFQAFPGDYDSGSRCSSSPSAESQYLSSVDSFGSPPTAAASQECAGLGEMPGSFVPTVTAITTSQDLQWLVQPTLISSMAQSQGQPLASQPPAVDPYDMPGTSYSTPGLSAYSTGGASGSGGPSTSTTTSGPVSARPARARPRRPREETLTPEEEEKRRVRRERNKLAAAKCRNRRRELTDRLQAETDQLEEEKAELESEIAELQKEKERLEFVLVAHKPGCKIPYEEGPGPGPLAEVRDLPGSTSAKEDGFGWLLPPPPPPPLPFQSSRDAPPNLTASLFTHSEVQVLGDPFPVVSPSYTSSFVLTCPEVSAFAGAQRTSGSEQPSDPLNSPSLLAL
NR3A LBD binder: NR3A (human) ligand-binding domain modulation; NR3A LBD differential scanning fluorimetry, Tm shift; 0% = protein alone, 100% = glycine-bound protein; Tm shift relative to glycine control, % at 25 µM; 2.5% of 340,000 active; AID 1259313;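 active means melting temperature shift of at least 10% of the positive control shift, at one fixed dose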
ZTA counter: blocks Epstein-Barr virus ZTA, an EBNA-1 counter-screen. P03206. ZTA-DNA binding, fluorescence polarization. inhibition, % at 11 µM. 0.15% of 320,000 active. AID 2234; in the data active means inhibition above about 33%
Rpn11 inh: blocks the human proteasome subunit Rpn11. O00487. human 26S proteasome, Ub4-pepOG fluorescence polarization; 20S core pre-blocked with epoxomicin. 0.59% of 360,000 active. AID 588493. inhibition, % at 20 µM;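 active means inhibition at 20 µM, scaled to each plate's controls, above about 33%, limit read from the data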
Target sequence (O00487 whole entry, looked up): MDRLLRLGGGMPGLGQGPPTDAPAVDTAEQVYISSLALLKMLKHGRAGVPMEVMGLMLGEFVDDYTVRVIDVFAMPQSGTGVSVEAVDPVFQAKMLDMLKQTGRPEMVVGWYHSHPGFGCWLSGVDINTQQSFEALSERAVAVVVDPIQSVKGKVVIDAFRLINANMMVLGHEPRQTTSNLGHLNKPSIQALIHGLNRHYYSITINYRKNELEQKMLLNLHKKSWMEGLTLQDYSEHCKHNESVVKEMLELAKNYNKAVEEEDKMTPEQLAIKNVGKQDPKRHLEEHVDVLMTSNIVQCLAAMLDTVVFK
EBNA-1 inhibitor: blocks EBNA-1 binding to DNA | EBNA-1 DNA binding, fluorescence polarization | inhibition, % at 14.8 µM | 0.34% of 300,000 active; in the data active means inhibition above about 28%
TPT1 inhibitor: C. albicans TPT1 enzyme inhibition. recombinant caTPT1, FP RNA substrate dephosphorylation. inhibition, % at 5 µM. 0.81% of 300,000 active;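 active means inhibition above the mean of all tested compounds plus 3 SD, set per screening campaign, cut at about 24% in these data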;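 further: plate controls were DMSO alone for no effect and ferristatin control at 100 nM for full effect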
Rpn11 confirm: confirmation of human proteasome Rpn11 inhibitors | AID 602318 | purified human 26S proteasome, Ub4-pepOG fluorescence polarization; proteasome pretreated with epoxomicin | 29% of 1,900 active | inhibition, % at 20 µM | shares compounds with Rpn11 inh
MMP-2 counter: MMP-2 (human) inhibition counter-screen. shares compounds with Rpn11 inh. recombinant MMP-2, FRET peptide cleavage fluorescence. inhibition, % at 20 µM. 4% of 1,900 active. AID 602330;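 further: human MMP-2 activated beforehand with APMA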
Thrombin FP: counter-screen for RPN11 inhibitors: inhibition of bovine thrombin; shares compounds with Rpn11 inh; bovine thrombin cleavage of Ub4-pepOG, fluorescence polarization; inhibition, % at 20 µM; 13% of 1,900 active; AID 602333;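 active means mean inhibition at least 40% at 20 µM, or signal 3 deviations below plate average, so some actives read negative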;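 further: plate controls were thrombin with DMSO for no effect and buffer wells lacking thrombin for full effect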
Active calls of the source: *; ? = inconclusive; . = not tested or not shown; + = active, no number. Shown are actives, neighbours in structure and some others; about 4.5% of the full set was active somewhere. Unless noted, no stated cut-off is given here; in the data, active means inhibition above about 40%; inactive means the rest.

SMILES	dFosB activator	NR3A LBD binder	ZTA counter	Rpn11 inh	EBNA-1 inhibitor	TPT1 inhibitor	Rpn11 confirm	MMP-2 counter	Thrombin FP
COc1ccc(N(CC(=O)N/N=C/c2cccs2)S(=O)(=O)c2ccccc2)cc1	-6.7	-10.9	4.5	6.0	3.3	1.1	.	.	.
CCOC(=O)c1ccc(Cl)c(NC(=O)c2ccc(-c3ccccc3)cc2)c1	-2.2	1.7	-8.8	-2.1	8.6	-0.1	.	.	.
O=C1c2cccc(NCCCNCCO)c2C(=O)c2cccc(NCCCNCCO)c21	?	1.3	.	42.5*	.	.	21.4	37.9	-43.5
COc1ccc(/C=C2\SC(N)=NC2=O)cc1	2.2	-1.0	.	-6.7	.	.	.	.	.
CC1(C)Cc2c(C#N)c(NCCCO)nc(-c3ccccc3)c2CO1	-6.9	0.6	11.3	67.8*	0.3	-4.8	-10.4	-25.8	-14.2
COc1ccc(NC(=O)CSc2nncc3ccccc23)cc1	-5.9	0.2	1.7	2.9	3.7	-3.7	.	.	.
Cc1cc(=O)n2[nH]c(SCc3c(F)cccc3Cl)nc2n1	0.6	0.9	14.5	3.3	14.9	-1.0	.	.	.
COc1ccc(C2CC(c3cccs3)=NN2C(=O)COC(=O)c2cncc(Br)c2)cc1OC (stereo unspecified)	-3.4	-1.6	-13.7	43.1*	2.0	4.1	21.6	63.3*	3.7
Cc1ccc(C)c(OCCn2cc(/C=C(/C#N)C(=O)NCC3CCCO3)c3ccccc32)c1 (stereo unspecified)	-18.6	-1.2	18.1	100.4*	10.2	10.5	71.8*	-0.6	27.7
O=C(CN1CCCCC1)Nc1ccc(N2CCCCCC2)cc1	-6.6	-1.9	9.2	87.6*	0.5	0.1	-5.3	-34.9	-4.6
O=C(COC(=O)CC1CC2CCC1C2)NCc1ccccc1 (stereo unspecified)	-6.6	1.8	.	-2.3	.	.	.	.	.
Cc1cn([C@H]2C[C@H](O)[C@@H](CCC(=O)NCc3cccc4ccccc34)O2)c(=O)[nH]c1=O	.	.	.	-6.5	.	.	.	.	.
NC(=O)c1sc2nc3c(c(-c4ccco4)c2c1N)CCC3	-20.5	0.3	-6.2	-10.8	-9.1	0.3	.	.	.
Cc1cc(OC(=O)c2cc(Cl)ccc2Cl)c([N+](=O)[O-])c(=O)[nH]1	-2.7	-0.7	11.5	-3.3	-0.1	1.1	.	.	.
CN(C)S(=O)(=O)c1cccc(NC(=O)c2ccc3nccnc3c2)c1	-0.6	-0.4	10.2	-1.0	4.2	0.4	.	.	.
COc1ccc(OC)c(-c2cc(C(=O)Nc3c(C)nn(Cc4ccc(Cl)cc4)c3C)no2)c1	-6.2	1.5	-3.5	8.0	2.5	3.6	.	.	.
O=C(N/N=C/c1ccc[nH]1)c1ccccc1[N+](=O)[O-]	2.3	-5.2	10.8	0.2	-0.5	3.4	.	.	.
COc1ccc(N2CCN(C(c3ccccc3OC)c3nnnn3C3CCCC3)CC2)cc1 (stereo unspecified)	-7.6	-6.5	.	0.0	.	.	.	.	.
Cc1nc(NC(=O)c2ccccc2)sc1-c1csc(NCCc2ccccc2)n1	-7.2	-3.1	6.6	43.7*	9.3	-0.3	-3.7	6.6	-15.5
Cc1ccc(-c2nc(NC(=O)CSc3cc(C)c4ccccc4n3)ns2)cc1	0.1	-1.4	-13.9	+	4.8	-3.7	-0.9	-6.4	26.9
CCOc1ccc2c(ccc(/C=C/c3cc(C)c4cccnc4c3O)[n+]2C)c1	-214.6	-10.4	.	111.8*	.	.	102.2*	75.5*	39.7
O=c1cc(CN2CCCCCCC2)c2ccccc2o1	.	.	.	45.5*	.	.	16.7	11.8	-5.4
CCCCc1ccc(-c2csc(/C(C#N)=C\c3ccco3)n2)cc1	-10.5	-1.5	5.7	40.8*	-0.9	7.5	6.5	-5.1	0.8
CNc1cncc(-c2cccc(OC)c2F)n1	.	.	.	2.4	.	.	.	.	.
COc1ccc(S(=O)(=O)Nc2c(C(=O)O)[nH]c3ccc(OC)cc23)c(OC)c1	-9.7	-7.2	1.6	10.8	4.6	1.0	.	.	.
SMILES	dFosB activator	NR3A LBD binder	ZTA counter	Rpn11 inh	EBNA-1 inhibitor	TPT1 inhibitor	Rpn11 confirm	MMP-2 counter	Thrombin FP
CCc1ccccc1NC(=O)N1CCCC(CCC(=O)N(C)CCc2ccccn2)C1 (stereo unspecified)	2.3	-0.3	6.0	36.3*	5.4	-0.6	-8.6	-10.9	-7.5
Cc1cc(Br)cn2c(Cc3ccsc3)c(-c3ccco3)nc12	.	.	.	7.8	.	.	.	.	.
CCC(CO)Oc1cc(NC(=O)c2ccc(N)cc2)c2ncn(C(C)C)c2c1 (stereo unspecified)	-11.6	-2.4	.	43.2*	.	.	44.4*	13.4	-4.2
CCN(Cc1ccccc1)C(=O)Cn1cc(S(=O)(=O)NC)c(S(=O)(=O)NC)c1	8.3	1.1	14.3	-3.1	-0.9	-5.6	.	.	.
CCOC(=O)c1c(C)[nH]c(O)c1C=Nc1ccc(Cl)cc1	-12.8	-4.5	11.2	55.1*	22.0	-0.2	23.2	-10.4	0.9
NCCCNc1nc(N)c([N+](=O)[O-])c(NC2CCCCC2)n1	2.8	6.3	-2.0	13.3	4.1	2.6	.	.	.
CCc1ccc(/C=C2/SC(=S)N(CCC(=O)Nc3ccc(C(=O)O)cc3)C2=O)cc1	-1.6	.	-6.9	114.1*	-1.0	3.4	42.9*	3.5	32.7
CC1=C(C(=O)Nc2ccccc2Cl)C(c2ccc(N(C)C)cc2)NC(=O)N1 (stereo unspecified)	3.1	-0.1	7.2	64.0*	16.9	13.1	32.7	8.6	30.9
O=C(O)c1ccc(/C=C/c2nc3sc4c(c3c(=O)[nH]2)CCC4)cc1	-9.4	1.9	12.1	73.2*	1.4	1.7	90.8*	-57.1	40.0*
Cc1ccc(C2CC(c3cccs3)=NN2C(=O)CCl)cc1 (stereo unspecified)	-8.2	.	4.6	46.3*	10.7	3.3	7.9	-8.0	8.2
COc1ccc(NC(=O)c2ccc(C)cc2Cl)c([N+](=O)[O-])c1	-2.7	11.3*	-6.0	48.0*	1.7	1.8	-6.1	-25.6	-8.3
CCc1nnc(NC(=O)CCN2C(=O)/C(=C/c3cc(OC)c(OC)c(OC)c3)SC2=S)s1	-10.9	2.4	-11.3	48.2*	-9.2	14.8	23.2	-40.6	42.4*
COc1cccc(N(C(=O)c2cccs2)c2nc3ccccc3s2)c1	-9.0	0.6	-6.4	111.0*	4.2	-5.0	-15.3	13.1	14.0
CCCn1c(NC(=O)CCNC(=O)c2ccccc2Cl)nc2ccccc21	3.1	-0.2	11.5	2.2	.	.	.	.	.
CCOc1ccc(NC(=O)C2CC(=O)N(c3ccc4c(c3)OCCO4)C2)cc1OCC (stereo unspecified)	-10.0	-0.5	-3.8	1.3	-0.1	-4.3	.	.	.
CC(=O)NCCN=C(C)c1sc2ccccc2c1O	7.0	-0.2	-25.3	-1.9	-3.7	1.4	.	.	.

High-throughput results as filed in PubChem.
